# Most compounds without a hit are left out; they make up all but 12% or so of the library.
# BAZ2B inh: BAZ2B (human) inhibition | AlphaScreen BAZ2B-H3K14Ac peptide displacement | Potency, µM (highest dose often 114 µM), usual class: inhibitors | 360,000 tested, 4.4% active | AID 504333; note: nearly all actives have a fitted effect of over 60% in size
#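 BAZ2B 50 nM plus b-H3(5-23)K14Ac 50 nM, PBS pH 7.4/0.01% Tween-20, 30 min RT; compound added (max 110 uM), 30 min RT; streptavidin donor/Ni-chelate acceptor beads 10 ug/mL final, 20 min dark; AlphaScreen read.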
# PLK1 PBD block: blocks phosphopeptide binding to human PLK1 polo-box domain. P53350. Plk1 PBD binding of FITC phosphopeptide, fluorescence polarization. Potency, µM, most hits filed as inhibitors. 360,000 tested, 2.8% active. AID 720504; note: series mostly up to about 57 µM; nearly all actives have a fitted effect of over 65% in size
# HP1b binding inh: inhibitors of HP1-beta chromodomain binding to methylated histone tails; P83916; AlphaScreen HP1-beta / biotin-H3K9me3 peptide binding; Potency, µM (highest dose often 114 µM), actives largely listed as inhibitors; 390,000 tested, 0.56% active; note: nearly all actives have a fitted effect of over 70% in size
#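 AlphaScreen: HP1-beta (50 nM) preformed 30 min with biotin-H3(1-18)K9me3 peptide (50 nM) in PBS pH 7.4, 0.01% Tween-20. Compound added for 30 min at RT, then streptavidin donor/nickel chelate acceptor beads (10 ug/mL) for 30 min.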
# G9a inh: inhibitors of human histone lysine methyltransferase G9a; Q96KQ7; G9a H3K9 monomethylation, AlphaScreen, 2 h; Potency, µM (series often up to 102 µM), actives largely listed as inhibitors; 350,000 tested, 8.8% active; AID 504332; note: nearly all actives have a fitted effect of over 75% in size
#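 AlphaScreen detection with an anti-monomethyl H3K9 antibody quantified product after a 2 h room-temperature reaction containing 500 nM biotinylated H3K9 peptide, 20 µM SAM and 20 nM enzyme, which had been preincubated 15 min with compound.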
# Sfp inh: inhibitors of Bacillus subtilis Sfp phosphopantetheinyl transferase; Q9F4F7; Biochemical Sfp PPTase activity, qHTS; Potency, µM, actives largely listed as inhibitors; 310,000 tested, 3.5% active; AID 1490;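 note: the enzyme is Sfp with the accession as filed and its product quenches rhodamine fluorescence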
#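 With Hepes-Na pH 7.6 buffer containing 10 mM MgCl2, Sfp (15 nM) modified BHQ-2-YbbR (12.5 uM) using rhodamine-CoA (5 uM). Two reads 30 minutes apart at 525/598 nm yielded each well's rate.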
# JMJD2A Tudor inh: inhibitors of human JMJD2A Tudor domain; AID 504339; AlphaScreen JMJD2A-Tudor / H3K4me3 peptide binding; 390,000 tested, 4.4% active; Potency, µM (series often up to 114 µM), usual class: inhibitors; note: nearly all actives have a fitted effect of over 50% in size
# Target sequence (O75164 whole entry, looked up, the tested form may be a part): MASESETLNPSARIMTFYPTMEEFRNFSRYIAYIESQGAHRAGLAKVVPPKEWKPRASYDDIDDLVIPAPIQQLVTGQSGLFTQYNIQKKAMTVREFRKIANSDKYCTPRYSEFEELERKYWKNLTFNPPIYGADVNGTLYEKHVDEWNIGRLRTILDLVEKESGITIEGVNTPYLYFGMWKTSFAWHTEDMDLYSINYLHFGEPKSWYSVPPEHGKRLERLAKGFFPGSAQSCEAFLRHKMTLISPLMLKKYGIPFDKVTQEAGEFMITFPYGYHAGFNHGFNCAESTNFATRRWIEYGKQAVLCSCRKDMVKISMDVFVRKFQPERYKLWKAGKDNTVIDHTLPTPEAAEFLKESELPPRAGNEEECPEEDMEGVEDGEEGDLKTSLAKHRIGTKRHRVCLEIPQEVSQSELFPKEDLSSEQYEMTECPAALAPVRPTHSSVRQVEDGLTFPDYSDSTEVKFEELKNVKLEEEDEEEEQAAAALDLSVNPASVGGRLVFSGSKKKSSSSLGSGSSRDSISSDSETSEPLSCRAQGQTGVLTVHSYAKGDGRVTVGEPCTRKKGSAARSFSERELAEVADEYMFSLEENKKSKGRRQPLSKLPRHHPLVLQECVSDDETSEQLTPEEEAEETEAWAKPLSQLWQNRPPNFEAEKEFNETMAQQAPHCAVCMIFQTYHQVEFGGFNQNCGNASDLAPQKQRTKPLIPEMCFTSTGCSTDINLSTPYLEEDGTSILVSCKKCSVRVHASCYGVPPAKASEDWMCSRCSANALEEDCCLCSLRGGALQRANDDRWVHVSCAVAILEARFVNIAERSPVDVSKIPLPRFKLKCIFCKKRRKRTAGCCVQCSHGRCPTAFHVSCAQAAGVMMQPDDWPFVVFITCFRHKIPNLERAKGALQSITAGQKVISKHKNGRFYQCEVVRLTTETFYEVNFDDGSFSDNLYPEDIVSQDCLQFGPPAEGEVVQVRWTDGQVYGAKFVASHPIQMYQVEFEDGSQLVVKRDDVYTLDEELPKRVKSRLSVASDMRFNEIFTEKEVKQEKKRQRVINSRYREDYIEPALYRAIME
# TbPYK confirm: confirmation of Trypanosoma brucei pyruvate kinase inhibitors; shares compounds with PLK1 PBD block; recombinant TbPYK, Kinase-Glo ATP luminescence; Potency, µM (top dose mostly 76.9 µM), actives largely listed as inhibitors; 890 tested, 67% active; note: nearly all actives have a fitted effect of over 70% in size
# TbPYK orthogonal: orthogonal confirmation of Trypanosoma brucei pyruvate kinase inhibitors; recombinant TbPYK, ADP-Glo luminescence, 60 min; AID 720584; Potency, µM (top dose mostly 76.9 µM), hits mostly inhibitors; 890 tested, 62% active; shares compounds with PLK1 PBD block; note: nearly all actives have a fitted effect of over 75% in size
# A number is an active result; . = inactive; ? = inconclusive; / = no result given; ! = not active in a repeat; [ ] = another dose, or the depositor's remark. Calls come from the whole dose curve; as a rule, active = well fitted curve in the direction sought with a large enough effect; inconclusive = small, poorly fitted or top-dose-only effect, or another doubt; inactive = no such curve, though single readings can be large; an effect the other way counts as inactive or inconclusive.
SMILES,BAZ2B inh,PLK1 PBD block,HP1b binding inh,G9a inh,Sfp inh,JMJD2A Tudor inh,TbPYK confirm,TbPYK orthogonal
COCCNC(=O)c1cc(S(=O)(=O)N2CCCCC2)ccc1N1CCOCC1,?,.,.,.,/,.,/,/
N#Cc1cccc(N=c2ssnc2Cl)c1,28µM,1.7µM,?,0.89µM,7.9µM,13µM,8.9µM,7.1µM
COc1cccc(NC(=O)CSc2nnc(NC(=O)C3CC3)s2)c1,.,.,.,?,.,.,/,/
O=C1C(c2cc(=O)c3ccccc3[nH]2)=C(O)c2ccccc21,.,.,.,.,.,?,2.8µM,7.1µM
O=C(O)CCCn1c(=S)[nH]c2c(sc3ccc([N+](=O)[O-])cc32)c1=O,?,.,.,8.9µM,45µM,18µM,7.9µM,4.5µM
Cc1ccc(NC(=O)CN(C)S(=O)(=O)c2cccc3nsnc23)c(C)c1,/,/,.,?,/,.,/,/
Cc1ccc(N2CSC3=C(C#N)C(c4cccs4)CC(=O)N3C2)cc1 (stereo unspecified),?,15µM,?,1.4µM,1.4µM,32µM,2.5µM,1.6µM
CCOc1ccc(-n2c(SCc3ccc([N+](=O)[O-])cc3)nnc2-c2ccccc2)cc1,.,.,.,?,.,56µM,11µM,8.9µM
C=CCN=c1scc(C)n1/N=C/c1ccc(O)c(O)c1,40µM,.,.,?,32µM,?,0.71µM,10µM
Cc1cc(C(=O)NNc2ccc(Cl)cc2)no1,.,.,.,/,.,.,/,/
Cc1ccnc(SCC(=O)N2CCc3ccccc32)n1,.,.,.,.,.,.,/,/
Cc1ccc(S(=O)c2ccc([N+](=O)[O-])c3nonc23)cc1 (stereo unspecified),/,1.5µM,/,/,/,/,.,11µM
NNC(=O)CSCc1ccc(Cl)cc1Cl,.,.,.,.,.,.,/,/
COCCn1c(C)cc(C(=O)COC(=O)c2ccc3ncsc3c2)c1C,56µM,2.4µM,.,.[12.7 µM],.,?,.,.
COc1ccc(S(=O)(=O)N2CCC(C(=O)Nc3ccc(Oc4ccccc4)cc3)CC2)cc1,.,/,.,.,/,.,/,/
Cc1nc2scc(-c3ccccc3)c2c(=O)n1N=C1C=CC(=O)C=C1,.,3.4µM,8.9µM,.,.,3.2µM,0.4µM,0.56µM
CCOc1ccc(S(=O)(=O)NCCC(=O)OCC(=O)c2ccc(NC(C)=O)cc2)cc1,.,.,.,.[0.501 µM],/,.,/,/
O=C(NCc1ccco1)c1cc2ccc(O)cc2oc1=O,56µM,.,.,.,28µM,.,20µM,.
CCN1C(=O)/C(=C/C=C2\C=CN(CC)c3ccccc32)SC1=S,2µM,.,3.5µM,8.9µM,45µM,?,22µM,?
CCn1c(O)c(/C=C2\C=Nc3ccccc32)sc1=Nc1ccccc1,.,.,.,.,.,.,/,/
Cc1cccc(NC(=O)CN2C(=O)N/C(=C/c3ccc(C)o3)C2=O)c1,.,.,.,35µM,11µM,79µM,?,35µM
Oc1cc2c(cc1O)C1c3ccc(O)c(O)c3OCC1(O)C2 (stereo unspecified),45µM,30µM,?,?,2.5µM!,3.5µM,2.5µM,?
COC(=O)C1=C(C)N(Cc2ccccc2)C(=O)N[C@H]1c1cccc(C(F)(F)F)c1,.,.,.,.,.,?,/,/
CC(C)Sc1nnc(CNC(=O)C23CC4CC(CC(C4)C2)C3)n1C1CCCCC1,.,.,.,20µM,.,.,5.6µM,11µM
CCC(=O)N1CCc2cc(CNS(=O)(=O)c3c(C)cc(C)cc3C)ccc21,.,/,.,.,/,.,/,/
SMILES,BAZ2B inh,PLK1 PBD block,HP1b binding inh,G9a inh,Sfp inh,JMJD2A Tudor inh,TbPYK confirm,TbPYK orthogonal
COc1ccccc1CNc1nc(-c2ccc(C(=O)N(C)C)cc2)nc2ccccc12,/,/,/,.[0.501 µM],.,/,/,/
CCOC(=O)c1sc(N/N=C/c2ccccc2)nc1C,.,8.4µM,.,2µM,35µM,?,14µM,28µM
COc1cc2nc(Nc3ccc(C)c(C)c3)nc(N)c2cc1OC,?,.,.,.,?,?,/,/
COc1ccc(S(=O)(=O)c2c(Nc3ccccc3F)sc(C(=O)c3cccc(OC)c3)c2N)cc1,.,/,.,.,/,?,/,/
COC(=O)[C@@H](NC(=O)c1ccc2c(c1)S(=O)(=O)c1ccccc1C2=O)C(C)C,.,.,.,.,.,.,/,/
CCN(CC)CCN(C(=O)c1ccc2ncsc2c1)c1nc2cc3c(cc2s1)OCO3,40µM,.,.,/,35µM,50µM,16µM,16µM
Cc1ccc(N=CC2=C(O)CC(C)(C)CC2=O)nc1,.,.,.,?,.,.,/,/
CCSc1nnc(Cc2cc(=O)[nH]c(=O)[nH]2)n1-c1cccc(C)c1,.,.,.,?,.,.,/,/
O=c1cc(-c2ccccc2)nc(SCc2nc(-c3ccccc3Cl)no2)[nH]1,.,/,.,.,/,.,/,/
COc1cc(N=c2ssnc2Cl)cc(OC)c1,45µM,1.7µM,.,?,1.8µM,28µM,4µM,5µM
COc1cccc(NC(=O)NCc2ccc3c(c2)CCN3C(=O)c2ccccc2)c1,.,/,.,.,/,.,/,/
O=C(NNC(=S)NC(=O)c1ccccc1[N+](=O)[O-])c1ccccc1[N+](=O)[O-],.,.,.,?,.,.,/,/
COc1cc(C2CC(=O)Oc3c2c(=O)[nH]c2ccccc32)cc(OC)c1OC (stereo unspecified),.,/,.,.,/,.,/,/
O=S(=O)(NCCC(c1ccc(F)cc1)c1ccco1)c1ccccc1 (stereo unspecified),.,21µM,?,?,.,?,.,.
COC(=O)c1ccc(Cl)cc1NC(=O)N1CCC(CN2CCC(C)CC2)CC1,.,/,.,.,/,.,/,/
Cc1c(C)c2cc(Cl)c(OCC(=O)Nc3ccccn3)cc2oc1=O,/,.,/,/,/,/,/,/
N#Cc1cc2c(nc1SCc1cccnc1)CCCC2,.,27µM,.,?,45µM,?,4µM,6.3µM
Cc1ccc(C(=O)O/N=C(\N)c2ccccn2)c(Cl)c1,.,.,.,/,.,.,16µM,.
CN(C)c1ccc(-c2nccc(NCc3cccs3)n2)cc1,/,/,/,.[0.501 µM],?,/,/,/
Nc1nc(Nc2cccc(C(F)(F)F)c2)sc1C(=O)c1ccccc1,.,/,.,.,/,.,/,/
COc1ccccc1NC(=O)C(O)C(O)C(=O)Nc1ccccc1OC (stereo unspecified),.,?,.,.[12.7 µM],.,.,/,/
O=C(Cn1cc(S(=O)(=O)Cc2ccc([N+](=O)[O-])cc2)c2ccccc21)N1CCOCC1,.,.,.,8.9µM,40µM,.,16µM,25µM
Clc1nssc1=Nc1ccc(Br)cc1,22µM,2.1µM,32µM,3.2µM,10µM,25µM,8.9µM,11µM
CCOC(=O)C(=Cc1cc(=O)c(OC)co1)C(=O)OCC,.,24µM,?,10µM,6.3µM,.,28µM,?
